Data as given in PubChem BioAssay (Tox21).
Records with an inconclusive call do not appear. Entries that show only a call come without a potency. Values without a mark were called inactive. Activity calls are given as the source filed them. The call rests on the fitted dose curve; in most records, active means well fitted cell-killing curve with a large enough effect in the repeat runs; inconclusive means weak or mixed curves, or effect the other way; inactive means no such curve, though single readings can be large or run the other way.

test: qHTS assay to identify small molecule antagonists of the progesterone receptor (PR) signaling pathway - cell viability counter screen (AID 1346798); conditions: PR-UAS-bla HEK293T viability, CellTiter-Glo luminescence, 16 h; series mostly up to 92.4 µM; further: nearly all actives have a fitted effect of over 50% in size
Description: National Center for Advancing Translational Sciences [NCATS]
NIH Chemical Genomics Center [NCGC]
U.S. Environmental Protection Agency [EPA]
National Institutes of Environmental Health Sciences [NIEHS]
National Toxicology Program [NTP]
U.S. Food and Drug Administration [FDA]
Progesterone receptor (PR), a nuclear hormone receptor, plays an important role in development, metabolic homeostasis and reproduction. It is activated by the steroid hormone progesterone. Endocrine disrupting chemicals (EDCs) and their interactions with steroid hormone receptors like PR causes disruption of normal endocrine function. To identify the compounds that inhibit PR signaling, a PR-UAS-bla GripTite cell line i.e. PR-UAS-bla HEK293T (Invitrogen, Carlsbad, CA, USA) containing a beta-lactamase reporter gene under the control of an UAS response element was used to screen Tox21 10K compound library. The cytotoxicity of the Tox21 compound library against the PR-bla cell line was tested in parallel by measuring the cell viability using CellTiter-Glo assay in the same wells.
Tox21 Assay Protocol Summary:
PR-UAS-bla HEK293T cells were dispensed at 3,000 cells/4 uL of assay medium containing 2% charcoal stripped FBS per well into black wall/clear-bottom 1536-well plates using a Multidrop Combi (ThermoFisher Scientific, Waltham, MA) dispenser. After the assay plates were incubated at a 37C and 5% CO2 for 4 hr, 23 nL of compounds dissolved in DMSO, positive controls or DMSO only was transferred to the assay plate by a Pintool station (Kalypsys, San Diego, CA), followed by addition of 1 uL of R5020 in assay medium using a Flying Reagent Dispenser (FRD, Aurora Discovery, San Diego, CA). The plates were incubated at 37C and 5% CO2 for 16 hr. Then 1 uL of LiveBLAzer B/G FRET substrate was added using a Flying Reagent Dispenser, the plates were incubated at room temperature for 2 hours, and fluorescence intensity was measured by an Envision plate reader (PerkinElmer, Shelton, CT). For cell viability readout that measures cytotoxicity, 4 uL/well of CellTiter-Glo reagent was added into the assay plates using a FRD. After 30 min incubation at room temperature, the luminescence intensity in the plates was measured using a ViewLux (PerkinElmer) plate reader.

| Compound | Potency | activity change, negative = cytotoxicity |
| --- | --- | --- |
| Cc1ccccc1CO[C@@H]1C[C@@]2(C(C)C)CC[C@]1(C)O2 | inactive |  |
| CCOC(=O)CP(=O)(OCC)OCC | inactive |  |
| CNC(=O)Oc1ccc(N(C)C)c(C)c1 | inactive |  |
| O=[N+]([O-])c1cccc2cccnc12 | inactive |  |
| COc1cc(OC)nc(NC(=O)NS(=O)(=O)c2ncccc2OCC(F)(F)F)n1 | inactive |  |
| N#CCNCC#N | inactive |  |
| CCOC(=O)N(C)C(=O)CSP(=S)(OCC)OCC | inactive |  |
| Nc1ccccc1Cl | inactive |  |
| CCC(=O)c1ccccc1 | inactive |  |
| CC(CCc1ccccc1)NC(C)C(O)c1ccc(O)cc1 (stereo not given) | inactive |  |
| CNC(=O)N(C)c1nc2ccccc2s1 | inactive |  |
| OC(c1ccccc1)(c1ccccc1)C1CCNCC1 | inactive |  |
| CC1(C)COP(Oc2ccccc2)OC1 | inactive |  |
| NC(=O)c1cc([N+](=O)[O-])cc([N+](=O)[O-])c1 | inactive |  |
| O=C1c2ccccc2C(=O)c2ccccc21 |  | 9.36% [at 18.9 µM] |
| CCOP(=S)(OCC)Oc1nc(Cl)n(C(C)C)n1 | inactive |  |
| CN/C(=N\[N+](=O)[O-])NCC1CCOC1 (stereo not given) | inactive |  |
| C[C@]12CC[C@H]3[C@@H](CC=C4C[C@@H](O)CC[C@@]43C)[C@@H]1CC[C@@H]2O | inactive |  |
| Fc1ccc(C2(Cn3cncn3)OC2c2ccccc2Cl)cc1 (stereo not given) | inactive |  |
| CCC/C(=N\OCC)C1=C(O)CC(CC(C)SCC)CC1=O (stereo not given) | inactive |  |

| Compound | Potency | activity change, negative = cytotoxicity |
| --- | --- | --- |
| CCOP(=S)(OCC)SCSc1ccc(Cl)cc1 | inactive |  |
| CCOP(=O)(N=C1SCCS1)OCC | inactive |  |
| CCCCOC(=O)c1ccccc1N | inactive |  |
| COc1cccc2c1cc([N+](=O)[O-])c1c(C(=O)O)cc3c(c12)OCO3 | inactive |  |
| ClC(Cl)C(Cl)Cl | inactive |  |
| CCN(CC)c1nc(C)cc(OP(=S)(OC)OC)n1 | inactive |  |
| CCCCN(CCCCO)N=O | inactive |  |
| O=[N+]([O-])c1ccc(CBr)cc1 | inactive |  |
| CCCSC(=O)Cl | inactive |  |
| O=C(Cc1ccccc1)OCc1ccccc1 | inactive |  |
| CC(N)=S | inactive |  |
| CCSC(=O)N(CC)C1CCCCC1 | inactive |  |
| CCOc1nc(C(Cl)(Cl)Cl)ns1 | inactive |  |
| Nc1c(Br)cc([N+](=O)[O-])cc1[N+](=O)[O-] | inactive |  |
| OC(Cn1cncn1)(c1ccc(F)cc1)c1ccccc1F (stereo not given) | inactive |  |
| CC(C1CC1)C(O)(Cn1cncn1)c1ccc(Cl)cc1 (stereo not given) | inactive |  |
| C(CCOCC1CO1)COCC1CO1 (stereo not given) | inactive |  |
| Cc1coc2c1CCC(C)C2 (stereo not given) | inactive |  |
| ClCCCN1CCN(c2cccc(Cl)c2)CC1 | inactive |  |
| O=C(Nc1ccccc1)c1ccccc1I | inactive |  |
